The values below come from PubChem BioAssay AID2283179 (EPA ToxCast).

Results filed as inconclusive are left out. The source made the active and inactive calls. The calls were made as follows: active = hit-call score of the fitted dose curve at least 0.9, where 1 is the maximum; inconclusive = response in the unintended direction; inactive = score below 0.9.

Chain of human Microtubule Affinity Regulating Kinase 1 (MARK1), MARK1 (gene 4139) (Q9P0L2 whole entry, looked up): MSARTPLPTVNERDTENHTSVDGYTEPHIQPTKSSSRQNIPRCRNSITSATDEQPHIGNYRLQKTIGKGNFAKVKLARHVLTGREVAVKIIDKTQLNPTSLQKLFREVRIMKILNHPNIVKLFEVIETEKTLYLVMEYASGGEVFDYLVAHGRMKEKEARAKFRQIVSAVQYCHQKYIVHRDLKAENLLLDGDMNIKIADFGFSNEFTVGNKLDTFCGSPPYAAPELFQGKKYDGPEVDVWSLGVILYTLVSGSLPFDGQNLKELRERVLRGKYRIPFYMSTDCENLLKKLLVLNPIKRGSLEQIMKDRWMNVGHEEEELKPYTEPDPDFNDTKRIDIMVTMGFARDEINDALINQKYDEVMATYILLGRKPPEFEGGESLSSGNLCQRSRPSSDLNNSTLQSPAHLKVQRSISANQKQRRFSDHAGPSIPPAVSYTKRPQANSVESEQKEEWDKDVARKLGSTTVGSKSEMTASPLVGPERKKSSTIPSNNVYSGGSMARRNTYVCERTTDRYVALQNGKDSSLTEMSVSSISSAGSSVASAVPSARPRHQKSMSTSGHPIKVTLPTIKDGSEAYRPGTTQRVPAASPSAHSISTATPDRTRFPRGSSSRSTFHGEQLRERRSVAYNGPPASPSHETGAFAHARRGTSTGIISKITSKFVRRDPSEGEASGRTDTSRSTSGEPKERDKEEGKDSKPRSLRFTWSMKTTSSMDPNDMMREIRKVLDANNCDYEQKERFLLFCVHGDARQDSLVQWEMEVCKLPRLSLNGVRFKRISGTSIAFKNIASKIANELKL

In the experiment the target is human Microtubule Affinity Regulating Kinase 1 (MARK1), MARK1 (gene 4139) (UniProt Q9P0L2). In words: NVS_ENZ_hMARK1: NovaScreen (NVS) Enzymatic Assay for human Microtubule Affinity Regulating Kinase 1 (MARK1). The method, then:
NVS_ENZ_hMARK1 is a biochemical, single-readout assay that uses extracted gene-proteins in a cell-free assay. Measurements were taken 1 hour after chemical dosing in a 384-well plate.NVS_ENZ_hMARK1 is one of one assay component(s) measured or calculated from the NVS_ENZ_hMARK1 assay. It is designed to make measurements of enzyme activity, a form of enzyme reporter, as detected with fluorescence intensity signals by Fluorescence and electrophoretic mobility shift technology.Data from the assay component NVS_ENZ_hMARK1 was analyzed into 1 assay endpoint. This assay endpoint, NVS_ENZ_hMARK1, was analyzed in the positive analysis fitting direction relative to DMSO as the negative control and baseline of activity. Using a type of enzyme reporter, loss-of-signal activity can be used to understand changes in the enzymatic activity as they relate to the gene MARK1. Furthermore, this assay endpoint can be referred to as a primary readout, because this assay has produced multiple assay endpoints where this one serves a enzymatic activity function. To generalize the intended target to other relatable targets, this assay endpoint is annotated to the kinase intended target family, where the subfamily is serine/threonine kinase.
Binding assays used specific radioligands (tritiated, iodinated) with non-radioactive competitive displacement ligands in agonist or antagonist protocols (as indicated) and various reference compounds and inhibitors to titrate specific binding to receptors and transporters. Most enzyme assays (CYPs, kinases, phosphatases, proteases, HDACs) used recombinant protein and specific substrates (fluorescence mostly, some colorimetric and radioactive) and inhibitors, followed by a biochemical separation of substrate and product. All assays for the biochemical HTS were initially run in duplicate at a single concentration (10 uM for CYP450 assays and 25 uM for all others). Assay-chemical combinations meeting a pre-defined threshold (e.g., 30% inhibition and other criteria defined below) were then run in singleton concentration-response format with maximum concentration of 20 uM for CYPs and 50 uM for all others. Each assay was run with positive and negative controls, and concurrent controls on every plate. The follow-up (secondary) screen tested active chemical-pairs in concentration series, as well as a few additional assays not tested in the primary screen, some selected negative inactives, and several cases re-run in the concentration series for confirmatory purposes.
Take `CNC(=S)S`: the call was inactive.
As for `COC(=O)c1ccccc1S(=O)(=O)NC(=O)N(C)c1nc(C)nc(OC)n1`, the call was inactive.
As for `CCOP(=S)(OCC)Oc1nc(Cl)n(C(C)C)n1`, the call was inactive.
On to `CCNC(=O)NC(=O)C(C#N)=NOC`, for which the compound was classed as inactive.
The term AC50 denotes the concentration giving half of the maximal activity seen. Take `CN(C)[C@@H]1C(=O)C(C(N)=O)=C(O)[C@@]2(O)C(=O)C3=C(O)c4c(O)cccc4[C@@](C)(O)[C@H]3[C@H](O)[C@@H]12`: the AC50 was 18 µM (active).
Consider `N#CSCSC#N`, for which the result was inactive.
Take `Nc1c(Cl)cc([N+](=O)[O-])cc1Cl`: the outcome was inactive.
With `O=C(O)C(F)(F)C(F)(F)C(F)(F)C(F)(F)C(F)(F)C(F)(F)C(F)(F)F`, the compound was called inactive.
For `COc1nc(C)nc(NC(=O)NS(=O)(=O)c2ccccc2CCC(F)(F)F)n1`, the result was inactive.
Regarding `CCOP(=O)(OCC)Oc1nc(Cl)c(Cl)cc1Cl`, the compound was classed as inactive.
As for `O=S(=O)(O)C(F)(F)C(F)(F)C(F)(F)C(F)(F)C(F)(F)C(F)(F)C(F)(F)C(F)(F)F`, the AC50 is 36.8 µM (active).
For the compound `COP(=S)(OC)Oc1nc(Cl)c(Cl)cc1Cl`, the call was inactive.
